Bioassay records as filed in PubChem BioAssay.
S1P3 antag: S1P3 receptor antagonists, primary screen, cell-based; CHO S1P3 NFAT-BLA reporter, FRET fluorescence, antagonist mode; inhibition, % at 4.98 µM; 170,000 tested, 0.27% active; AID 485, 2006;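 active = inhibition above the plate cutoff, the mean inhibition of test wells on that plate plus 3 SD, cut at about 28% in these data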;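 also: cells challenged with S1P at its EC80 of 0.8 µM; blue over green emission ratio from cleaved BLA substrate after 4 h stimulation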
Insulin prom up: insulin promoter activators in MIN6 cells, imaging, high-content screening, mouse beta cells. MIN6 insulin promoter-GFP reporter; active compounds read high. z-score at 5 µM. 190,000 tested, 0.3% active. AID 1625, 2009;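 active = z-score above 3 at 5 µM with at least 500 cells counted in the well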
S1P4 ag: S1P4 receptor agonists, primary screen, cell-based; Sphingosine 1-phosphate receptor 4 (Homo sapiens), O95977; S1P4-expressing cell line, agonist reporter assay; activation, % at 4.98 µM; 220,000 tested, 0.35% active; in the data active = activation above about 11%
Target sequence (O95977 whole entry, looked up): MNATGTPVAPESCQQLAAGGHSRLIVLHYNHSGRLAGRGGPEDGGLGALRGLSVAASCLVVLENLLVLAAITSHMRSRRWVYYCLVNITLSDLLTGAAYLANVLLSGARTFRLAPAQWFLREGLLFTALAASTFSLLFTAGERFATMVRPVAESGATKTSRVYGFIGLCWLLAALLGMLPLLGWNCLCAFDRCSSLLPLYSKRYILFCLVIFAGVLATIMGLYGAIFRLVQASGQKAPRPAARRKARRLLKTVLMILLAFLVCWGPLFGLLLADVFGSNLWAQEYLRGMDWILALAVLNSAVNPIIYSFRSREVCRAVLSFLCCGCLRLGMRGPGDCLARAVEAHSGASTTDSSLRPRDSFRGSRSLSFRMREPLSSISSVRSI
INS promoter inh: inhibitors of insulin promoter-driven GFP, primary screen, imaging, TRM-6 cells (human fetal islet line), eGFP reporter, cell count; reporter expression induced with tamoxifen; inhibition, % at 2 µM; 130,000 tested, 0.9% active; AID 1273, 2008;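 active = inhibition above the mean plus 3 SD, with well images judged a real hit on visual review, cut at about 60% in these data, passing the limit was not always enough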
S1P4 antagonist: S1P4 receptor antagonists, primary screen, cell-based; S1P4-expressing cells, antagonist mode, reporter read-out; 220,000 tested, 0.26% active; inhibition, % at 4.98 µM; Sphingosine 1-phosphate receptor 4 (Homo sapiens), O95977; in the data active = inhibition above about 29%
Hsp70 act: Hsp70 transcriptional activators, primary screen, cell-based, HeLa, Hsp70 promoter luciferase, luminescence, 10 µM; HeLa Hsp70 promoter luciferase reporter; scaled: vehicle 0, proteasome-inhibitor control 100%; activation, % at 10 µM; 200,000 tested, 0.04% active; AID 1203, 2008;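 active = activation above the mean across all tested compounds plus 3 SD, cutoff set per campaign, cut at about 5.5% in these data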
Numbers stand for hits; n = inactive; x = no result given. The list is not random: actives were taken first. Their share in the collection is about 1.5%.

SMILES	S1P3 antag	Insulin prom up	S1P4 ag	INS promoter inh	S1P4 antagonist	Hsp70 act
CN1Cc2c(N3CCOCC3)nc3sc(C#N)c(N)c3c2CC1(C)C	n	x	n	x	n	x
CCOc1ccc(/C=C(\C#N)C(=O)c2c(C)[nH]c3ccccc23)cc1OC	n	n	n	n	n	n
COc1ccc(-n2ncc(S(=O)(=O)c3ccccc3)c2-c2ccc(Cl)cc2)cc1	x	n	n	n	n	n
CCCCn1c(Nc2ccccc2)nc2ccccc21	x	n	n	n	n	n
O=C1OC(N2CCN(C/C=C/c3ccccc3)CC2)c2ccccc21 (stereo not given)	x	n	n	83	n	n
CCCn1nnnc1SCC(=O)N1CCCC1	x	n	n	n	n	n
Nc1ccn([C@@H]2O[C@H](CO)[C@@H](O)[C@@H]2O)c(=O)n1	n	x	12	n	n	n
CCNC(=O)N1CCOCC1	x	n	n	86	n	n
C=CCSc1nnc(NC(=O)CSc2nc(CCC)cc(=O)[nH]2)s1	n	n	n	n	n	n
COC(=O)C1=C(N)Oc2cc(C)n(C)c(=O)c2C1c1ccc(Cl)cc1 (stereo not given)	70.7	n	n	n	n	n
CCC(C)(NC(=O)CNC(C)=O)C(=O)NC1CCCCC1 (stereo not given)	x	n	n	69	n	n
CN1C(=O)c2c(sc3c2CC(C)(C)SC3)N2CCN=C12	n	x	x	x	x	x
Cc1cccc(C)c1N1CCN(S(=O)(=O)N(C)C)CC1	n	n	n	n	n	n
O=C(NN=C1CCN(Cc2ccccc2)CC1)c1cccc(S(=O)(=O)Nc2ccccc2Cl)c1	n	3	n	n	n	n
COC(=O)c1c(NC(=O)CC2Nc3cc(C)c(C)cc3NC2=O)sc(C)c1C (stereo not given)	n	6.44	n	x	n	n
OC(COc1cccc2ccccc12)CN1CCN(c2ccccc2Cl)CC1 (stereo not given)	n	3.5	n	x	n	x
COc1ccc2cc(C(=O)OC(C)C)sc(=O)c2c1OC	n	x	n	71	n	n
Brc1ccc(-c2cn3ccccc3n2)s1	x	n	n	86	n	n
CC(C)(C)c1nnc(NC(=O)Cc2ccc(Br)cc2)s1	n	n	n	n	n	n
Cn1c(C(O)c2ccc3c(c2)OCO3)nc2ccccc21 (stereo not given)	n	n	n	77	n	n
COc1ccc(C(=O)OCCN2CCOCC2)cc1	x	n	n	n	n	n
O=S(=O)(CC(O)CS(=O)(=O)c1ccc(Cl)cc1)c1ccccc1 (stereo not given)	n	n	n	x	n	x
CCC(=O)n1nc(NCc2ccccc2OC)nc1NCc1ccccc1OC	n	n	n	n	n	n
CCOC(=O)COc1cc([N+](=O)[O-])cc2cccnc12	n	n	n	n	n	n
CC1CC(C)CN(Cc2nc3c(c(=O)n(C)c(=O)n3C)n2CCN2CCOCC2)C1 (stereo not given)	n	n	n	n	n	n
SMILES	S1P3 antag	Insulin prom up	S1P4 ag	INS promoter inh	S1P4 antagonist	Hsp70 act
COC(=O)c1[nH]c2cccc(Cl)c2c1NC(=O)CN(C)C1CCCCC1	n	3.5	n	n	n	n
NS(=O)(=O)c1ccc(Oc2ccc(S(N)(=O)=O)cc2)cc1	n	n	n	n	n	n
Cc1cc(Nc2nn(C)c(N)c2C#N)ccc1F	n	6	n	x	n	n
CC(NC(=O)C12CC3(C)CC(C)(CC(C)(C3)C1)C2)C(=O)O (stereo not given)	n	n	n	71	n	n
CSc1cccc(NC(=O)COc2cccc3ccccc23)c1	x	n	n	73.0	n	n
Cc1cc(SCCOc2ccccc2)nc(N)n1	x	3.1	n	n	n	n
O=C(NCc1cccs1)c1cc2c(s1)CCCC2	n	n	n	n	n	n
CCCCOC(=O)Nc1cc(C(=O)OC)ccc1C(=O)OC	n	n	n	65.2	n	n
CCN1C(=O)/C(=C/c2ccc(N3CCCC3)cc2)NC1=S	n	15.8	n	n	n	n
COc1cc(C(=O)Nc2cccc(-c3nc4cc(C)ccc4o3)c2)cc(OC)c1OC	n	n	n	71	n	n
CCc1nn(-c2ccccc2)c(N)c1-c1ccc(OC)c(OC)c1	x	x	n	n	n	n
C=CCn1c(SCC(=O)c2ccc(F)cc2)nnc1-c1ccc2c(c1)OCO2	n	x	n	x	n	n
Cc1c(-c2cccc(Cl)c2)nc2ccccc2c1C(=O)OC/C(O)=C(\C#N)c1nc2ccccc2[nH]1	n	n	n	x	n	n
NS(=O)(=O)c1ccc(NC=C2C(=O)OC3(CCCCC3)OC2=O)cc1	n	3.78	n	n	n	n
O=C(CSc1nc(C2CCCCC2)n(-c2ccccc2)n1)NCCN1C(=O)CSC1=O	n	x	n	n	n	n
CC1(C)Cc2c(sc3c2C2=NCCN2C=N3)CS1	x	n	n	87	n	n
O=c1[nH]c(Cc2ccccc2)nc2c1oc1ccccc12	n	n	n	n	n	n
Cn1cc([C@@H]2C[C@H]3CN(Cc4cccc(Cl)c4)C(=O)[C@]34CCCN24)c2ccccc21	n	n	n	x	n	n
CCCOc1ccc(C2/C(=C(\O)c3c(C)[nH]c(C(=O)OC)c3C)C(=O)C(=O)N2CCN(C)C)cc1 (stereo not given)	n	x	n	85	n	n
Cc1cc(N2C(=O)c3ccccc3C2=O)n(C)n1	n	3.77	n	x	n	x
CC(=O)N(c1ccccc1)c1nc(/C=C/C(=O)Nc2c(C)cc(C)cc2C)cs1	n	x	n	n	n	n
O=C(NC1CCCCC1)N1CCN(CCc2ccccc2)CC1	n	n	n	n	n	n
O=C(Cn1cnc2c(cnn2-c2ccccc2)c1=O)OCc1ccccc1	n	n	n	n	n	n
Cc1ccc(C2C(=O)N(C3CCC(C)CC3)CC(=O)N2C2CCCC2)cc1 (stereo not given)	x	x	n	67.7	n	n
Cc1cc(N2CCOCC2)nc2ccc(NC(=S)N3CCCCC3C)cc12 (stereo not given)	n	x	n	73	n	n
SMILES	S1P3 antag	Insulin prom up	S1P4 ag	INS promoter inh	S1P4 antagonist	Hsp70 act
Cn1cc(/C=N/n2cnc3scc(-c4ccc(Cl)cc4)c3c2=O)c2ccccc21	56.4	n	n	n	n	n
CC(=O)N1N=C(c2cccs2)CC1c1ccc(C)o1 (stereo not given)	n	n	n	82	n	n
COc1ccccc1NC(=O)NCc1nc(-c2ccc(C(F)(F)F)cc2)no1	n	n	n	x	n	x
O=[N+]([O-])c1cccnc1NCCc1ccccc1	n	n	n	x	n	n
CN(C)c1ncnc2c1ncn2C1OC(CO)C(O)C1O (stereo not given)	x	n	n	92	n	n
CCOCCCN1C(=O)CN(C2CCC(C)CC2)C(=O)C1c1ccc(C)cc1 (stereo not given)	n	n	n	n	n	n
NS(=O)(=O)c1cccc2cccnc12	n	5.5	n	n	n	n
COc1ccc(-c2cn3ccc4ccccc4c3n2)cc1	x	n	n	76.9	n	n
CCCn1nnc(NC(=O)c2ccc(Br)cc2)n1	n	n	n	79.3	n	n
